Assay outcomes (PubChem)
Compounds with a hit are over-represented: about 4.5% of the library has one in this group of screens.
Mdm2-MdmX inh = inhibitors of human Mdm2/MdmX interaction. O15151+Q00987. SaOS-2 split-luciferase Mdm2/MdmX complementation, luminescence. inhibition, % at 8 µM. actives 3% (n = 330,000). AID 485346;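 active = inhibition of at least 50% at 8 µM in the primary screen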
697 NFkB inh = inhibitors of the PMA/ionomycin-induced NF-kB reporter in 697 B cells; 697 B-cell NF-kB luciferase reporter, 16 h; inhibition, % at 4 µM; actives 0.33% (n = 330,000); AID 435022; in the data active = inhibition above about 35%
Gli-Sufu block = blocks Gli-Sufu signaling in a luciferase reporter; actives 0.74% (n = 340,000); AID 588413; inhibition, % at 5 µM; Sufu-KO-LIGHT fibroblasts, Gli luciferase reporter luminescence;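 active = inhibition above about 55%, limit read from the data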;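 also: 0% = DMSO-treated cells and 100% = wells with medium but no cells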
Jurkat NFkB inh = lowers PMA/ionomycin-induced NF-kB signal in Jurkat cells. PMA/ionomycin-induced NF-kB luciferase reporter, luminescence. inhibition, % at 4 µM. actives 0.53% (n = 330,000). AID 435003; in the data active = inhibition above about 50%
CSC inhib = blocks cancer stem cells. actives 1.1% (n = 300,000). inhibition, % at 7.5 µM. cancer stem cell-like cells viability, luminescence. AID 2717; in the data active = inhibition above about 75%; tested in HMLE shEcad cells
aSyn 5UTR inh = 5' untranslated region of α-synuclein, MLPCN primary screen | alpha-synuclein 5'UTR reporter, inhibitor activity | inhibition, % (tested at 7.5 µM) | actives 0.82% (n = 300,000) | AID 1813; in the data active = inhibition above about 60%;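 also: H4 neuroglioblastoma cells stably carrying SNCA 5'UTR luciferase fusion; 0% = DMSO wells and 100% = positive control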
* = called active by the depositor; / = no result shown.

SMILES	Mdm2-MdmX inh	697 NFkB inh	Gli-Sufu block	Jurkat NFkB inh	CSC inhib	aSyn 5UTR inh
O=c1c(Cl)c(NCc2ccc(F)cc2)cnn1C12CC3CC(CC(C3)C1)C2	-11	-11	-7	-6	75*	19
CCCN(CCC)S(=O)(=O)c1ccc(C(=O)Nc2nnc(-c3cccc(OC)c3)o2)cc1	44	-64	21	-13	20	70*
O=C(Nc1nnc(SCC(=O)N2CCCc3ccccc32)s1)c1cccc2ccccc12	3	6	-11	-7	23	-20
CC(/C=C1\SC(=S)N(NC(=O)c2ccc(O)cc2)C1=O)=C\c1ccccc1	-4	-4	-11	6	76*	3
CCOC(=O)c1cnc2c(OC)cccc2c1N1CCN(c2ccccc2OC)CC1	7	-2	11	-6	5	62*
COc1cccc(/C=N/NC(=S)Nc2cccc(S(=O)(=O)N(C)C)c2)c1	0	-1	-7	-7	-6	-7
COC(=O)c1c(NC(=O)Cc2cccs2)sc2c1CCC(C)C2 (stereo not drawn)	-9	-58	-31	-52	80*	-33
CCOc1ccc(C2CC(c3ccc(OC)cc3)n3ncnc3N2)cc1 (stereo not drawn)	14	-34	-20	-26	-35	-11
COC(=O)c1cn[nH]c1NC(=S)Nc1ccccc1C	-8	-54	-47	8	/	-49
O=C(COC(=O)/C=C/c1cccs1)NC1CC1	14	-5	3	-14	17	12
CC(C)(C)C(=O)O/N=C(\N)c1ccc(Br)cc1	42	17	-1	-13	-6	-41
O=c1c2ccccc2oc2cc(-c3ccc4cc[nH]c4c3)ccc12	-16	-98	-24	7	40	/
CN(C)c1ccc(Nc2nc(N)c3ccccc3n2)cc1	26	-83	23	-23	/	109*
CCCCOc1ccc(SCCCN2CCOCC2)cc1	/	/	11	/	/	/
O=c1cc(-c2ccccc2)[nH]n1-c1nc2ccccc2s1	43	3	-11	-4	98*	9
COc1ccc(NC(=O)c2cc(-c3ccccc3)nc3c2cnn3C(C)C)c(OC)c1	32	6	-1	-8	/	/
CCN(Cc1ccccc1)S(=O)(=O)c1ccc(C(=O)Nc2nnc(-c3ccccc3OC)o2)cc1	42	-59	10	-6	6	67*
COC(=O)C1CC23C=CCN4CCC5(c6ccccc6NC15C2C)C43 (stereo not drawn)	48	11	13	35	59	94*
CCc1ccc(OCc2n[nH]c(=S)n2Cc2ccccc2)cc1	-39	-21	-17	-7	2	5
Cc1ccc(N=C2SC(C(=O)Nc3ccc(OC(F)(F)F)cc3)C(N)=C2C(=O)Nc2c(C)cc(C)cc2C)cc1 (stereo not drawn)	/	/	-2	/	106*	/
CCC(CO)[n+]1c(C)cc(/C=C2\Sc3ccccc3N2Cc2ccccc2)cc1C (stereo not drawn)	/	/	87*	/	26	/
Cc1ccc2cc(CN(Cc3ccc(F)cc3)Cc3nnnn3C3CCCC3)c(=O)[nH]c2c1	7	17	5	-2	21	21
Cc1ccc(S(=O)(=O)Nc2ccc(-c3nnc(SCc4ccccc4Cl)o3)cc2)cc1	24	10	3	13	88*	0
COc1ccc(/C=C/C(=O)c2ccc(O)cc2)cc1COc1ccc(F)cc1	46	-14	1	-21	97*	-22
CCn1c2ccccc2c2cc(NC(=O)c3cccc([N+](=O)[O-])c3)ccc21	21	-26	19	-20	88*	-12
SMILES	Mdm2-MdmX inh	697 NFkB inh	Gli-Sufu block	Jurkat NFkB inh	CSC inhib	aSyn 5UTR inh
O=C(NC(=S)Nc1cccc(Cl)c1N1CCCCC1)c1cccs1	34	-6	2	4	99*	-38
C=CC[C@@H](CC(=O)N[C@H](CO)Cc1ccccc1)C(=O)N[C@H](COC(=O)[C@H](CC=C)CC(=O)OC(C)(C)C)Cc1c[nH]c2ccccc12	/	/	6	/	/	/
O=C(/C=C\c1ccccc1)NCC(=O)N/N=C/c1ccc(O)cc1O	24	-17	34	26	104*	-3
CCc1ccccc1NC(=O)CSc1nc2n[nH]c(C)c2c(=N)n1-c1cccc(OC)c1	36	20	11	4	-5	17
C=CCNc1nc(N)c([N+](=O)[O-])c(N2CCCCCC2)n1	8	-11	2	16	-13	69*
CCn1cc2nc(SCC(=O)Nc3ccccc3F)n(Cc3ccccc3)c(=O)c2n1	23	-7	9	-2	-10	10
COc1cccc2c1C(=O)c1c(O)c3c(c(O)c1C2=O)CC(O)(C(C)=O)CC3OC1CC(N(C)C)C(O)C(C)O1 (stereo not drawn)	/	/	69*	/	/	/
